Data as given in PubChem BioAssay (NCATS).

Tests used:
[1] = qHTS profiling of the MIPE4 collection as inhibitors of Plasmodium falciparum (3D7) proliferation (AID 743344);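 also: scaled between DMSO vehicle wells and 0.29 µM artemisinin as full inhibition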; conditions: P. falciparum 3D7 in erythrocytes, SYBR Green DNA fluorescence, 72 h; at 28.5 µM unless noted
Method in brief: (§1)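 Erythrocytes infected with P. falciparum (0.3% parasitemia, 2.5% hematocrit) incubated with compounds 72 h at 37 C, 5% CO2. Lysis with saponin/Triton buffer containing SYBR Green I, overnight at room temperature in the dark; DNA fluorescence (485/535 nm) normalised to 0.29 uM artemisinin and DMSO.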

[2] = qHTS profiling of the MIPE4 collection as inhibitors of Plasmodium falciparum (DD2) proliferation (AID 743345); conditions: P. falciparum Dd2 in erythrocytes, SYBR Green DNA, 72 h; at 28.5 µM unless noted
Method in brief: as §1

[3] = qHTS profiling of the MIPE4 collection as inhibitors of Plasmodium falciparum (DD2) proliferation (Rep 2) (AID 743346); conditions: P. falciparum Dd2 in erythrocytes, SYBR Green DNA, 72 h; at 28.5 µM unless noted
Method in brief: as §1

Row | Structure (SMILES) | parasite growth, % of DMSO control [1] [%] | parasite growth remaining, % of DMSO control (lower = more inhibition) [2] [%] | parasite growth, % of control (lower = inhibition) [3] [%]
1 | C[C@](Cc1c[nH]c2ccccc12)(NC(=O)OC1C2CC3CC(C2)CC1C3)C(=O)NC[C@H](NC(=O)CCC(=O)O)c1ccccc1 (stereo partly specified) | 10 | 36.8 | 30.8
2 | CC(=O)SCC(Cc1ccccc1)C(=O)NCC(=O)OCc1ccccc1 (stereo unspecified) | 43.2 | 97.5 | 60.4
3 | CNC(=O)Nc1ccc(-c2nc(N3CC4CCC(C3)O4)c3cnn(C4CCC5(CC4)OCCO5)c3n2)cc1 | 5.91 | 7.38 | 8.34
4 | CC(=O)OCC(=O)[C@@]1(O)CC[C@H]2[C@@H]3CCC4=CC(=O)CC[C@]4(C)[C@@H]3C(=O)C[C@@]21C | 68.4 | 93.2 | 122
5 | CC(C)C[C@H](NC(=O)CNC(=O)c1cc(Cl)ccc1Cl)B1OC(=O)CC(CC(=O)O)(C(=O)O)O1 (stereo partly specified) | 4.74 | 7.15 | 7.43
6 | CN(C)CCN1C(=O)c2cccc3cc(N)cc(c23)C1=O | 18.3 | 12.6 | 10.8
7 | CC(=CC(=O)Nc1ccccc1C(=O)O)c1ccc2ccccc2c1 | 383 | 110 | 133
8 | Cn1cc(CNCC2CCN(c3ncc(C(=O)NO)cn3)CC2)c2ccccc21 | 4.76 | 7.34 | 8.03
9 | CC(=O)NC(CS)C(=O)O (stereo unspecified) | 101 | 97.9 | 118
10 | CC(=O)[C@]1(O)Cc2c(O)c3c(c(O)c2[C@@H](O[C@H]2C[C@H](N)[C@@H](O)[C@H](C)O2)C1)C(=O)c1ccccc1C3=O | 27.7 | 46.3 | 49
11 | C[C@]12CCC(=O)C=C1[C@@H]1CC1[C@H]1[C@H]3[C@@H]4C[C@H]4[C@@]4(CCC(=O)O4)[C@@]3(C)CC[C@H]12 (stereo partly specified) | 65.8 | 82.7 | 41.4
12 | Oc1ccc([C@@H]2Oc3ccc(O)cc3[C@@H]3CCC[C@@H]32)cc1 | 43.6 | 90.8 | 47
13 | C[C@H](NCc1ccc2c(c1)nc(NC(=O)c1ccc(-c3cn[nH]c3)s1)n2CCc1ccccc1)C(C)(C)C | 5.07 | 4.87 | 13.1
14 | CN(C)c1ccc(C(=O)NCCCCCCC(=O)NO)cc1 | 5.09 | 7.09 | 8.85
15 | Nc1nc2c(c(=O)[nH]1)N(C=O)[C@H](CNc1ccc(C(=O)N[C@@H](CCC(=O)O)C(=O)O)cc1)CN2 | 106 | 96.2 | 86.2
16 | CCC(C(=O)O)C1CCC(C)C(C(C)C(O)C(C)C(=O)C(CC)C2OC3(C=CC(O)[C@@]4(CC[C@](C)(C5CC[C@@](O)(CC)C(C)O5)O4)O3)C(C)CC2C)O1 (stereo partly specified) | 9.07 | 6.02 | 7.13
17 | C[C@@H](Cc1cc2c(c(C(N)=O)c1)N(CCCO)CC2)NCCOc1ccccc1OCC(F)(F)F | 48.1 | 84 | 58.3
18 | CC(C)[C@H](CO)Nc1nc(Nc2cccc(Cl)c2)c2ncn(C(C)C)c2n1 | 8.7 | 21.1 | 17.2
19 | Nc1nc(=O)n([C@H]2CSC(CO)O2)cc1F (stereo partly specified) | 399 | 99.2 | 160
20 | CC(Cc1ccc(O)c(O)c1)(NN)C(=O)O (stereo unspecified) | 54.5 | 15.4 | 75.5
21 | C=CC[C@@H]1C=C(C)C[C@H](C)C[C@H](OC)[C@H]2O[C@@](O)(C(=O)C(=O)N3CCCC[C@H]3C(=O)O[C@H](C(C)=C[C@@H]3CC[C@H](O)[C@H](OC)C3)[C@@H](C)[C@@H](O)CC1=O)[C@@H](C)C[C@@H]2OC | 8.55 | 8.99 | 10.3
22 | Cc1cn([C@@H]2O[C@H](CO)[C@@H](O)[C@H]2F)c(=O)[nH]c1=O | 100 | 94.7 | 78.6
23 | CCOc1cc2c(c(F)c1OCC)C(=N)N(CC(=O)c1cc(N3CCOCC3)c(OC)c(C(C)(C)C)c1)C2 | 5.53 | 7.24 | 11.7

Row | Structure (SMILES) | parasite growth, % of DMSO control [1] [%] | parasite growth remaining, % of DMSO control (lower = more inhibition) [2] [%] | parasite growth, % of control (lower = inhibition) [3] [%]
24 | CC(C)Oc1ccc(C(=O)N[C@H](CNC(=O)CN(C)C)Cc2ccc(-c3cn4cccc([C@H](C)O)c4n3)cc2)cc1Cl | 5.62 | 8.81 | 12.6
25 | CC(=O)ON=C1C(c2c(O)[nH]c3cc(Br)ccc23)=Nc2ccccc21 | 2.37 | 6.76 | 6.05
26 | CN(N=O)C(=O)N[C@H]1C(O)OC(CO)[C@@H](O)[C@H]1O (stereo partly specified) | 81.6 | 93.8 | 114
27 | O=C1CSC(=O)N1C(CCc1ccncc1)COc1ccc(-c2cccc([N+](=O)[O-])c2)cc1 (stereo unspecified) | 17.8 | 49.4 | 32.8
28 | C[C@H](NCc1ccc(OCc2cccc(F)c2)cc1)C(N)=O | 8.15 | 6.14 | 12.8
29 | Cc1noc(-c2ccc(CSCCC(=O)O)cc2)c1NC(=O)OC(C)c1ccccc1Cl (stereo unspecified) | 41.1 | 96 | 49.9
30 | NC(=O)c1ncn([C@@H]2O[C@H](CO)[C@@H](O)[C@@H]2O)c1O | 109 | 33.1 | 102
31 | C[C@@H](NCc1cc2ccccc2[nH]1)c1cccc2ccccc12 | 41.8 | 83.3 | 71.9
32 | O=c1ccn([C@@H]2O[C@H](CO)[C@H](O)[C@@H]2F)c(=O)[nH]1 | 187 | 100 | 107
33 | O=C(Nc1nnc(-c2ccco2)o1)c1cc(-c2ccccc2)nc2ccccc12 | 51.6 | 94.4 | 42.6
34 | N#Cc1cc(NC(=O)Nc2nnc(-c3ccncc3)s2)ccc1-c1cn[nH]c1 | 45.1 | 101 | 74.6
35 | CC(C)(N)c1ccc(-c2nc3ccccc3nc2-c2ccccc2)cc1 | 21.6 | 18.1 | 26.5
36 | COC1=C2C[C@@H](C)C[C@H](OC)[C@@H](O)[C@@H](C)C=C(C)[C@H](OC(N)=O)[C@@H](OC)C=CC=C(C)C(=O)NC(=CC1=O)C2=O | 5.43 | 5.64 | 11.9
37 | O=C(CCCCCCC(=O)Nc1cccnc1)NO | 5.14 | 7.37 | 7.99
38 | COc1cc2c(cc1O)CCC1C2CC[C@@]2(C)C1CC[C@@H]2O (stereo partly specified) | 79.6 | 94.6 | 67
39 | COC(=O)[C@@H]1[C@H]2C[C@@H]3c4[nH]c5ccccc5c4CCN3C[C@@H]2CC[C@@H]1O | 79.9 | 93.2 | 69.1
40 | CN(C)CC(=O)N1CCC(c2ccc(NC(=O)c3ncc(C#N)[nH]3)c(C3=CCCCC3)c2)CC1 | 12.3 | 16.6 | 12.3
41 | CC[C@]12C=CCN3CC[C@@]4(c5cc([C@@]6(C(=O)OC)C[C@H]7C[C@@H](C(C)(F)F)CN(Cc8c6[nH]c6ccccc86)C7)c(OC)cc5N(C)[C@H]4[C@@](O)(C(=O)OC)[C@H]1OC(C)=O)[C@@H]32 | 17 | 12.3 | 24.8
42 | C=CC(=O)N1CCc2ccc(-n3c(=O)ccc4cnc5ccc(-c6cnn(C)c6)cc5c43)cc21 | 5.53 | 8.35 | 8.38
43 | COc1ccc(Nc2cc(-c3cnc(N)nc3)nc(N3CCOCC3)n2)cn1 | 16.3 | 11.1 | 27.1
44 | CCOC(=O)[C@@H](N)Cc1ccc(-c2cc(O[C@H](c3ccc(Cl)cc3-n3ccc(C)n3)C(F)(F)F)nc(N)n2)cc1 | 5.93 | 28.1 | 43.9
45 | O=C(NC1CC1)c1cccc(-c2ccc3c(NC(=O)C4CC4)n[nH]c3c2)c1 | 35.1 | 96.7 | 59.5
46 | CCCCCCCCCCCC(CC1OC(=O)C1CCCCCC)OC(=O)C(CC(C)C)NC=O (stereo unspecified) | 7.26 | 13.8 | 17

Row | Structure (SMILES) | parasite growth, % of DMSO control [1] [%] | parasite growth remaining, % of DMSO control (lower = more inhibition) [2] [%] | parasite growth, % of control (lower = inhibition) [3] [%]
47 | O=C(O)C=Cc1ccc(Cn2ccnc2)cc1 | 90.5 | 100 | 96.2
48 | COc1ccc2c(c1OC)C(=O)OC2[C@H]1c2c(cc3c(c2OC)OCO3)CCN1C (stereo partly specified) | 17.1 | 20.7 | 20.6
49 | COc1cc(CCc2cc(NC(=O)c3ccc(N4C[C@@H](C)N[C@@H](C)C4)cc3)n[nH]2)cc(OC)c1 | 50.5 | 66.7 | 43.7
50 | CCNC(=O)c1cc2c(-c3cc(OCCN4CCCC4)c(Cl)cc3Cl)nc(N)nc2s1 | 10.8 | 9.23 | 25.1
51 | CC(=O)OC[C@@H]1O[C@@H](n2ccc(=O)[nH]c2=O)[C@H](OC(C)=O)[C@H]1OC(C)=O | 158 | 115 | 141
52 | CCCCC(=O)O[C@]1(C(=O)CO)[C@@H](C)C[C@H]2[C@@H]3CCC4=CC(=O)C=C[C@]4(C)[C@@]3(F)[C@@H](O)C[C@@]21C | 13.5 | 78.8 | 54.9
53 | COc1cc2c(Nc3ccc(Cl)c(Cl)c3F)ncnc2cc1OCC1C[C@@H]2CN(C)C[C@H]2C1 | 6.7 | 7.75 | 18.3
54 | Cn1cc(-c2ccc3ncc(Cc4ccc5ncccc5c4)n3n2)cn1 | 26.2 | 60.3 | 33.6
55 | Cc1coc2c1C(=O)C(=O)c1c-2ccc2c(C)cccc12 | 8.32 | 19.5 | 15.4
56 | C[C@H](NC(=O)C(C#N)=Cc1cccc(Br)n1)c1ccccc1 | 59.1 | 86.2 | 33.4
57 | N=c1ccn2c(n1)O[C@H]1[C@@H](O)[C@@H](CO)O[C@H]12 | 82.9 | 119 | 83.2
58 | O=C(C=CC=Cc1ccc2c(c1)OCO2)N1CCCCC1 | 87.5 | 15.8 | 123
59 | O=C(O)c1ccc(Nc2ncc3c(n2)-c2ccc(Cl)cc2C(c2c(F)cccc2F)=NC3)cc1 | 56.9 | 82.8 | 44
60 | N#CC(=C(N)Sc1ccc(N)cc1)c1ccccc1C(F)(F)F | 24.4 | 69.5 | 33.9
61 | Cc1[nH]c(C=C2C(=O)Nc3ccccc32)c(C)c1CCC(=O)O | 7.83 | 176 | 138
62 | C=CC(=O)Nc1cc(NC(=O)c2ccc(C)c(NC(=O)c3ccno3)c2)cc(C(F)(F)F)c1 | 34 | 52.8 | 57.2
63 | CCOC(=O)C1=C(C)NC(=S)NC1c1cccc(O)c1 (stereo unspecified) | 90.7 | 93.6 | 85.5
64 | CCOC(=O)[C@H](CCc1ccccc1)N[C@@H](C)C(=O)N1[C@@H](C(=O)O)C[C@H]2CCC[C@@H]21 | 8.54 | 9.73 | 14.6
65 | OCCNC1CCCc2c1[nH]c1ccc(-c3ccccc3)cc21 (stereo unspecified) | 7.39 | 15.7 | 13.3
66 | Cc1nc(NC(=O)N2CCC[C@@H]2C(N)=O)sc1-c1ccnc(C(C)(C)C(F)(F)F)c1 | 13.3 | 36.1 | 24
67 | CCNC(=O)Nc1ccc(-c2nc3c(c(N4CCOC[C@H]4C)n2)CCN(C2COC2)C3)cc1 | 24.6 | 87.1 | 49
